According to PubChem BioAssay (EPA / NIEHS):
Where “and” joins values, the source holds several entries; their conditions need not be identical. Equal values may be shown once. Records with an inconclusive call do not appear. Calls of active or inactive are those of the source. How the source made its calls, unless noted: active means hit-call score of the fitted dose curve at least 0.9, where 1 is the maximum; inactive means score below 0.9.

What was measured:
[1] = CCTE_Harrill_HTTr_CellCount_MCF7: CCTE's Cell Proliferation Assessment for the High-Throughput Transcriptomics (HTTr) Platform, Harrill Lab (AID 2284012; active means hit-call score of the fitted dose curve at least 0.9, where 1 is the maximum;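 further: cells exposed to compound for six hours; intended direction is loss of nuclei count meaning fewer cells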)
Method in brief: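 Cell count served as viability reporter: loss of Hoechst-stained nuclei, counted by high content imaging, marks decreased growth or survival. Exposure was 6 h in MCF-7 cells across eight concentrations, with DMSO as baseline.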

[2] = target: Estrogen receptor (Homo sapiens) (UniProt P03372); test: CCTE_Deisenroth_AIME_384WELL_LUC_Active: CCTE's 384-well Estrogen Receptor Transactivation Assay with AIME metabolic competence (ERTA luciferase; metabolism positive), Deisenroth Lab (AID 2284030; active means hit-call score of the fitted dose curve at least 0.9, where 1 is the maximum)
Chain of Estrogen receptor (Homo sapiens) (P03372 whole entry, looked up): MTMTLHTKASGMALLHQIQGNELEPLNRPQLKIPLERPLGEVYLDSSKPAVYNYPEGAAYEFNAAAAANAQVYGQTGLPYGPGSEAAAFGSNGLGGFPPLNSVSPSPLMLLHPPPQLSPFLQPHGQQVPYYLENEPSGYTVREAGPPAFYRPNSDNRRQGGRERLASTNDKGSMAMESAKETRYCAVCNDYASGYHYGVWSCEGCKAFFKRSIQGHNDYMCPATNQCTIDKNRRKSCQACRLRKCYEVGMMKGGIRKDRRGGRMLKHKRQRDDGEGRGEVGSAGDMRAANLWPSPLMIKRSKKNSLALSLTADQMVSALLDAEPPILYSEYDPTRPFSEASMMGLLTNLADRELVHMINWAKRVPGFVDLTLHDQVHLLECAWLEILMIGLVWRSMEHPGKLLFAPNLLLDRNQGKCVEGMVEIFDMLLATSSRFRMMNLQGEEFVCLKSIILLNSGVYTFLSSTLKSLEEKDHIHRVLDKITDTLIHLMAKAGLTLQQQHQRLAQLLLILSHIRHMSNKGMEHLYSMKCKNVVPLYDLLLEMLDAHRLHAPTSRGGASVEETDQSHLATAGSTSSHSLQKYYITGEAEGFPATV
Method in brief: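 Estrogenic luciferase signal in VM7Luc4E2 cells is measured at 24 hour, after chemicals have been preconditioned 2 hours with PB/BNF-induced rat hepatic S9 in alginate. Gain of signal is fitted relative to 17beta-estradiol, across 0.002 - 200 uM.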

[3] = CCTE_Shafer_MEA_acute_burst_number: CCTE's Neural Acute Assay for Single-Electrode Bursts, Shafer Lab (AID 2284013)
Method in brief: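 Primary rat cortical neurons on 16-electrode MEA wells, DIV 13 or 15, exposed to compound (0.03-40 uM; ≥3 wells); 40-min recordings at 37 C before and after treatment. Burst count expressed as percent change from baseline, DMSO as negative control.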

[4] = CCTE_Shafer_MEA_acute_burst_duration_mean: CCTE's Neural Acute Assay for Mean Burst Duration, Shafer Lab (AID 2284014);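 further: hits are decreases in mean burst duration relative to DMSO controls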
Method in brief: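 Mean burst duration was compared between a 40 min baseline and a 40 min recording in the presence of compound (0.03-40 uM, 37 C), giving percent change per well. Cultures were rat cortical neurons at DIV 13 or 15; wells needed ≥10 active electrodes.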

[5] = CCTE_Shafer_MEA_acute_interburst_interval_mean: CCTE's Neural Acute Assay for Mean Interburst Interval, Shafer Lab (AID 2284016);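 further: percent change of mean interburst interval versus each well's own pre-dose baseline; curves fitted for decrease in interburst interval relative to DMSO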
Method in brief: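 Rat primary cortical neurons on 48-well MEAs at DIV 13 or 15 were exposed acutely to 0.03-40 uM. Spikes detected at 8x rms noise, 37 C. Mean interburst interval from 40 min recordings expressed as percent change from 40 min pre-treatment baseline.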

[6] = CCTE_Shafer_MEA_acute_burst_percentage_mean: CCTE's Neural Acute Assay for Percentage of Spikes in a Burst, Shafer Lab (AID 2284017);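 on AC50: curve fitted for loss of signal so potency reflects decreased burst percentage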
Method in brief: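 Primary rat cortical neurons on 48-well MEA plates, treated on DIV 13 or 15 at 0.03-40 uM. Spikes detected at 8x rms noise at 37C; percent change from 40-min baseline to 40-min post-dose recording, fitted versus DMSO.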

[7] = CCTE_Shafer_MEA_acute_burst_percentage_std: CCTE's Neural Acute Assay for Standard Deviation of Burst Percentage, Shafer Lab (AID 2284018);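 further: fitted in the negative direction so actives lower burst percentage SD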
Method in brief: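 Value is percent change from baseline in the across-electrode SD of spikes-in-bursts percentage, wells with >/= 10 active electrodes. Acute 40-min exposure to 0.03-40 uM on DIV 13 or 15 rat cortical cultures, recorded at 37 C after 40-min baseline.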

[8] = CCTE_Shafer_MEA_acute_per_network_burst_spike_number_mean: CCTE's Neural Acute Assay for Average Number of Spikes in a Network Burst, Shafer Lab (AID 2284019);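 on AC50: curve fitted for loss of signal so actives reduce spikes per network burst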
Method in brief: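 Percent change from baseline in mean spikes per network burst, spikes detected at 8x rms noise. Each compound at 0.03-40 uM in at least three wells of rat cortical cultures, recorded 40 min before and 40 min during exposure.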

[9] = CCTE_Shafer_MEA_acute_per_network_burst_spike_number_std: CCTE's Neural Acute Assay for Standard Deviation of Number of Spikes in a Network Burst, Shafer Lab (AID 2284020);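 further: fitted for decrease in spike-number SD versus DMSO so actives lower it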
Method in brief: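 Endpoint: percent change from 40 min baseline in standard deviation of spikes per network burst, after 40 min compound exposure (0.03-40 uM, 37 C). Cortical rat neurons on MEA at DIV 13 or 15; spikes detected at 8x rms noise, 300-5000 Hz band-pass.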

[10] = CCTE_Shafer_MEA_acute_per_network_burst_electrodes_number_mean: CCTE's Neural Acute Assay for Mean Number of Electrodes in a Network Burst, Shafer Lab (AID 2284021);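 further: curves fitted for decreases only so hits reduce electrodes per burst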
Method in brief: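 Percent change from baseline in average electrode count per network burst, rat cortical cultures on 48-well MEAs; 40-min recordings each side of exposure, DIV 13 or 15; threshold 8x rms noise; DMSO as negative control.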

[11] = CCTE_Shafer_MEA_acute_network_burst_percentage: CCTE's Neural Acute Assay for Percentage of Network Bursts, Shafer Lab (AID 2284022);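 further: curves fitted for loss so actives lower network burst percentage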;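 on outcome: rat primary cortical neuron networks on multiwell MEA recorded 40 min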
Method in brief: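 On DIV 13 or 15, at least three wells of rat cortical neurons per compound are dosed at 0.03-40 uM. Spontaneous firing is detected at 8x rms noise for 40 min before and after dosing at 37 C. The percent change in network-burst spike share is reported.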

[12] = CCTE_Shafer_MEA_acute_cross_correlation_area: CCTE's Neural Acute Assay for Area of Cross Correlation, Shafer Lab (AID 2284024);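 further: area under pooled inter-electrode spike cross-correlation near zero lag as percent change from own baseline; curves fitted for loss of cross-correlation area so actives lower synchrony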
Method in brief: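 Extracellular recordings from cultured rat cortical neurons measure network synchrony as cross-correlation area; each well's post-compound value (0.03-40 uM, 40 min) is compared with its own 40 min baseline to give percent change.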

[13] = CCTE_Shafer_MEA_acute_cross_correlation_HWHM: CCTE's Neural Acute Assay for Cross Correlation at Half Width at Half Maximum, Shafer Lab (AID 2284026);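 further: spontaneous network firing of rat primary cortical neurons on multiwell microelectrode arrays; percent change per well from pre-dose baseline in spike cross-correlogram half width; hits are a decrease in cross-correlogram half width relative to DMSO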
Method in brief: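 Percent change in cross-correlogram half width at half maximum, narrower meaning more synchrony, was derived per well from paired 40-min recordings before and during exposure to 0.03-40 uM compound in rat cortical cultures at 37 C.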

[14] = CCTE_Shafer_MEA_acute_synchrony_index: CCTE's Neural Acute Assay for Synchrony, Shafer Lab (AID 2284027);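 further: network synchrony index of spontaneous spiking in primary rat cortical neurons on MEAs; fitted for loss of signal so actives lower synchrony relative to DMSO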
Method in brief: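 Plates equilibrated 20 min at 37 C, baseline recorded 40 min, compound (0.03-40 uM) added, then 40 min more recorded. Cells: primary rat cortical neurons, DIV 13 or 15. Per-well synchrony index change analysed in negative direction against DMSO.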

[15] = CCTE_Shafer_MEA_dev_firing_rate_mean: CCTE's Neural Network Formation Assay for Mean Firing Rate, Shafer Lab (AID 2284031);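 on AC50: curve fitted for loss of firing so AC50 reflects decreased mean firing rate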
Method in brief: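 Steps: seed rat cortical cells (1.5 x 10^5/well) with laminin on PEI-coated MEA; dose day 0; record DIV 5/7/9/12, full media and compound exchange after DIV 5 and 9 recordings; compute well-mean firing rate AUC.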

[16] = CCTE_Shafer_MEA_dev_per_burst_spike_percent: CCTE's Neural Network Formation Assay for Percent of Spikes in a Burst, Shafer Lab (AID 2284032);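 on AC50: fitted as a decrease in burst spike percentage below DMSO baseline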
Method in brief: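 Value is trapezoidal AUC over recordings on days 5, 7, 9 and 12 of the well-mean fraction of spikes falling in single-electrode bursts; rat cortical cultures exposed continuously from plating, treatment renewed DIV 5 and 9, fitted downward against DMSO.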

CC(C)OC(=O)c1ccccc1
outcome [1]: inactive

C=C1C[C@H]2[C@@H]3C=C(C)C4=CC(=O)CC[C@]4(C)[C@H]3CC[C@]2(C)[C@@]1(OC(C)=O)C(C)=O
outcome [1]: inactive | outcome [2]: inactive

CC(CCC(=O)O)(c1ccc(O)cc1)c1ccc(O)cc1
outcome [3]: inactive | outcome [4]: inactive | outcome [5]: inactive | outcome [6]: inactive | outcome [7]: inactive | outcome [8]: inactive | outcome [9]: inactive | outcome [10]: inactive | outcome [11]: inactive | outcome [12]: inactive | outcome [13]: inactive | outcome [14]: inactive | AC50 [2]: 100 µM (active)

C=C(C)C1CC=C(C)CC1 (centres undefined)
outcome [1]: inactive | outcome [2]: inactive

CC/C=C\CCOC(=O)c1ccccc1O
outcome [3]: inactive | outcome [4]: inactive | AC50 [5]: 15 µM (active) | outcome [6]: inactive | outcome [7]: inactive | AC50 [8]: 3 nM (active) | outcome [9]: inactive | outcome [10]: inactive | outcome [11]: inactive | outcome [12]: inactive | outcome [13]: inactive | outcome [14]: inactive

CCOC(=O)C1=NOC(c2ccccc2)(c2ccccc2)C1
outcome [1]: inactive | outcome [2]: inactive

CC(=O)OCc1ccccc1
outcome [1]: inactive | outcome [2]: inactive

Nc1cccc(N)n1
AC50 [3]: 3 nM (active) | outcome [4]: inactive | outcome [5]: inactive | AC50 [6]: 3 nM (active) | AC50 [7]: 3 nM (active) | AC50 [8]: 45.6 nM (active) | AC50 [9]: 11.7 nM (active) | outcome [10]: inactive | AC50 [11]: 3.18 nM (active) | outcome [12]: inactive | outcome [13]: inactive | AC50 [14]: 3 nM (active)

CCCc1ccc(O)c(OC)c1
outcome [1]: inactive

CC1(C)CC(O)CC(C)(C)N1[O]
outcome [1]: inactive | outcome [3]: inactive | outcome [4]: inactive | outcome [5]: inactive | outcome [6]: inactive | outcome [7]: inactive | outcome [8]: inactive | outcome [9]: inactive | outcome [10]: inactive | AC50 [11]: 20.4 nM (active) | outcome [12]: inactive | outcome [13]: inactive | outcome [14]: inactive

CCCCC/C=C\C/C=C\CCCCCCCC(=O)O
outcome [1]: inactive | outcome [2]: inactive

Cc1noc(NS(=O)(=O)c2ccc(N)cc2)c1C
outcome [1]: inactive | outcome [15]: inactive | outcome [16]: inactive

Nc1ncnc2nc[nH]c12
outcome [1]: inactive

CC(C)(C)NC(=O)[C@H]1CC[C@H]2[C@@H]3CC[C@H]4NC(=O)C=C[C@]4(C)[C@H]3CC[C@]12C
outcome [1]: inactive

CC(=O)/C=C/C1C(C)=CCCC1(C)C (centres undefined)
outcome [1]: inactive | outcome [2]: inactive

O=C(O)CCC(=O)O
outcome [1]: inactive | outcome [2]: inactive

CCCC(C)C(=O)OCC (centres undefined)
outcome [3]: inactive | outcome [4]: inactive | outcome [5]: inactive | outcome [6]: inactive | outcome [7]: inactive | outcome [8]: inactive | outcome [9]: inactive | outcome [10]: inactive | outcome [11]: inactive | outcome [12]: inactive | outcome [13]: inactive | outcome [14]: inactive

CCCCCCCCCCCCCC(=O)OC(C)C
outcome [2]: inactive

O=c1c(O)c(-c2ccc(O)cc2O)oc2cc(O)cc(O)c12
AC50 [2]: 133 µM (active)

CC(C)=CCCC(C)=CC#N
outcome [2]: inactive

O=C(O)C1CCC(C(=O)O)CC1 (centres undefined)
outcome [2]: inactive

CO[Si](C)(C)OC
outcome [2]: inactive

CCCCNS(=O)(=O)c1ccc(C)cc1
outcome [2]: inactive

CCCCCCCCCCCCc1ccc(O)cc1
AC50 [2]: 0.804 µM (active)

CCCCCCCCCC(C)=O
outcome [2]: inactive

CC(C)(C)N
outcome [2]: inactive

CCCCCCCCC(CO)CCCCCC (centres undefined)
outcome [2]: inactive

CCCCCCCCCCCCCCCCCCOS(=O)(=O)O
outcome [2]: inactive

CCCC(CC)c1ccccc1 (centres undefined)
outcome [2]: inactive

C/C=C/C=C/CCCCCCCO
outcome [2]: inactive

CCC(C)(O)CCCC(C)C (centres undefined)
outcome [2]: inactive

O=C(O)c1ccc2c(c1)C(=O)OC2=O
outcome [2]: inactive

CCCCNC(=S)NCCCC
outcome [2]: inactive

CCCCNS(=O)(=O)c1ccccc1
outcome [2]: inactive | outcome [15]: inactive | outcome [16]: inactive

C=CCOC(=O)c1ccc(C(=O)OCC=C)c(C(=O)OCC=C)c1
outcome [2]: inactive

CCCCCC[C@@H](O)C/C=C\CCCCCCCC(=O)OCC(O)CO (some centres undefined)
outcome [2]: inactive

CC(C)c1cc(C(C)C)cc(C(C)C)c1
outcome [2]: inactive

CCC1COC(=O)O1 (centres undefined)
outcome [2]: inactive

CCCCCCOc1ccc(N)cc1
outcome [2]: inactive

CCCCCCCCCC[N+](C)(CCCCCCCCCC)CCC[Si](OC)(OC)OC
outcome [2]: inactive

CC1(C)[C@@H]2CC[C@@]1(C)C(=O)C2
outcome [2]: inactive

CCCCCC(=O)OCC
outcome [2]: inactive

CC1=NN(c2ccc(S(=O)(=O)O)cc2)C(=O)C1N=Nc1ccccc1 (centres undefined)
outcome [2]: inactive

Cc1ccc([N+](=O)[O-])cc1N
outcome [2]: inactive

O=C(O)CC(C(=O)O)S(=O)(=O)O (centres undefined)
outcome [2]: inactive

Nc1ccc(C(=O)O)cc1
outcome [2]: inactive

N#Cc1ccc(C(c2ccc(C#N)cc2)n2cncn2)cc1
outcome [2]: inactive

C[Si](C)(C)N[Si](C)(C)C
outcome [2]: inactive

O=C(Nc1ccccc1)c1cc(Cl)ccc1O
outcome [2]: inactive

C[N+](C)(C)CCCNS(=O)(=O)C(F)(F)C(F)(F)C(F)(F)C(F)(F)C(F)(F)C(F)(F)C(F)(F)C(F)(F)F
AC50 [15]: 4.93 µM (active) and 2.98 µM (active) | AC50 [16]: 2.98 µM (active) and 4.47 µM (active)
